Records with an inconclusive call do not appear. Calls of active or inactive are those of the source. Calls come from the whole dose curve; as a rule, active = well fitted cell-killing curve with a large enough effect in the repeat runs; inconclusive = weak or mixed curves, or effect the other way; inactive = no such curve, though single readings can be large or run the other way.
Experiment: qHTS assay to identify small molecule agonists of the farnesoid-X-receptor (FXR) signaling pathway - cell viability counter screen (AID 743218); note: nearly all actives have a fitted effect of over 45% in size
Settings: FXR-bla HEK293T viability, CellTiter-Glo luminescence, 16 h; series mostly up to 62.6 µM
Description: U.S. Tox21 Program National Center for Advancing Translational Sciences [NCATS] NIH Chemical Genomics Center [NCGC] U.S. Environmental Protection Agency [EPA] National Institutes of Environmental Health Sciences [NIEHS] National Toxicology Program [NTP] U.S. Food and Drug Administration [FDA] Tox21 Assay Overview: The farnesoid-X-receptor (FXR), a nuclear hormone receptor, is highly expressed in liver, intestine, kidney and adrenal cortex. Natural ligands of FXR are the bile acids (Cholic acid, Chenodeoxy cholic acid etc). FXR is an important regulator of diverse metabolic pathways, including the bile acid homeostasis, lipid and glucose metabolisms. FXR regulates the expression of target genes by binding either as a monomer or as a heterodimer with the retinoid X receptor (RXR). Numerous studies have reported that FXR exerts protective function during cholestasis, diabetes, liver regeneration, and cancer. To identify compounds that activate FXR signaling, GeneBLAzer FXR-UAS-bla HEK 293T cell line (Invitrogen, Carlsbad, CA) containing a beta-lactamase reporter gene under the control of a UAS response element was used to screen the Tox21 10K compound library. The cytotoxicity of the Tox21 compound library against the FXR-bla cell line was tested in parallel by measuring the cell viability using CellTiter-Glo assay in the same wells.
Tox21 Assay Protocol Summary: FXR-bla cells were dispensed at 5000 cells/5uL/well in 1536-well black wall/clear bottom plates using a Multidrop Combi (Thermo Fisher Scientific, Waltham, MA) dispenser. After the assay plates were incubated at 37 C and 5% CO2 for 5 h, 23 nL of compounds dissolved in DMSO, positive controls or DMSO only was transferred to the assay plate by a Pintool station (Kalypsys, San Diego, CA). The assay plates were incubated at 37C for 16 h. After 1 uL of LiveBLAzerTM B/G FRET substrate was added using a Bioraptr Flying Reagent Dispenser (FRD) workstation (Beckman Coulter, Indianapolis, IN), the plates were incubated at room temperature for 2 h, and fluorescence intensity was measured by an Envision plate reader (PerkinElmer, Shelton, CT). For cell viability readout that measures cytotoxicity, 4uL/well of CellTiter-Glo reagent was added into the assay plates using a Bioraptr FRD. After 30 min incubation at room temperature, the luminescence intensity in the plates was measured using a ViewLux plate reader (PerkinElmer).

SMILES | outcome
CC(C)NC(=O)N1CC(=O)N(c2cc(Cl)cc(Cl)c2)C1=O | inactive
O=c1ccc(=O)[nH][nH]1 | inactive
COCCl | inactive
COC(=O)NS(=O)(=O)c1ccc(N)cc1 | inactive
Cc1ccc(N)cc1Cl | inactive
O=c1[nH]c(=O)[nH]c(=O)[nH]1 | inactive
O=C1CCCN1 | inactive
NCCc1ccc(O)cc1 | inactive
CCOP(=S)(OCC)Oc1cnc2ccccc2n1 | inactive
CCC(C)(CC)c1cc(NC(=O)c2c(OC)cccc2OC)on1 | inactive
CCCCN(CC)C(=O)SCCC | inactive
CCCCCCCCCl | inactive
CC(Oc1ccc(Cl)cc1Cl)C(=O)O (stereo not given) | inactive
c1cc2c3c(cccc3c1)CC2 | inactive
CCOP(=S)(OCC)SCCSCC | inactive
Cc1ccc([N+](=O)[O-])cc1C | inactive
CCNc1nc(NC(C)C)nc(SC)n1 | inactive
CCC[CH2][Sn]([Cl])([Cl])[Cl] | inactive
C#CCN(C)[C@H](C)Cc1ccccc1 | inactive
Cc1ccccc1O | inactive

SMILES | outcome
CC(C#N)CCC#N (stereo not given) | inactive
CC(C)N1C(=O)c2ccccc2NS1(=O)=O | inactive
CCCCOC(=O)c1ccccc1C(=O)OCCCC | inactive
CC(=O)C=C(C)C | inactive
O=c1n(Cl)c(=O)n(Cl)c(=O)n1Cl | inactive
Nc1ccccc1C(=O)O | inactive
CC(Br)C(=O)O (stereo not given) | inactive
Cc1ccc(N)cc1N | inactive
CCCN(CCC)N=O | inactive
O=S(=O)(c1ccc(Cl)cc1)c1cc(Cl)c(Cl)cc1Cl | inactive
C=CCO | inactive
CCCCCCCCCCCC#N | inactive
ClCCBr | inactive
[N-]=[N+]=[N-] | inactive
CC(C)C1(C)N=C(c2nc3ccccc3cc2C(=O)O)NC1=O (stereo not given) | inactive
OCCN(CCO)CCO | inactive
O=C(O)c1ccccn1 | inactive
CC(C)C#N | inactive
Cc1cc(Cl)ccc1O | inactive
Nc1ccc(Oc2ccc(N)cc2)cc1 | inactive

Source: PubChem BioAssay (Tox21)
